From the supplement of paper PMC11732987, “Enantioselective OTUD7B fragment discovery through chemoproteomics screening and high-throughput optimisation” (Communications Chemistry, 2025)

Tests used:
Assay in all cases: log2 ratio of Biotin-Ahx-Ub-VS probe labelling (fragment/DMSO); higher = less target engagement (more negative = stronger competition), active = hit call of the paper (q ≤ 0.05, log2 ratio ≤ -1)
Settings in all cases: compound concentration: 200 uM; treatment time: 3 h
USP19 = biological target: T1, USP19 (UniProt O94966)
T1 sequence (whole entry): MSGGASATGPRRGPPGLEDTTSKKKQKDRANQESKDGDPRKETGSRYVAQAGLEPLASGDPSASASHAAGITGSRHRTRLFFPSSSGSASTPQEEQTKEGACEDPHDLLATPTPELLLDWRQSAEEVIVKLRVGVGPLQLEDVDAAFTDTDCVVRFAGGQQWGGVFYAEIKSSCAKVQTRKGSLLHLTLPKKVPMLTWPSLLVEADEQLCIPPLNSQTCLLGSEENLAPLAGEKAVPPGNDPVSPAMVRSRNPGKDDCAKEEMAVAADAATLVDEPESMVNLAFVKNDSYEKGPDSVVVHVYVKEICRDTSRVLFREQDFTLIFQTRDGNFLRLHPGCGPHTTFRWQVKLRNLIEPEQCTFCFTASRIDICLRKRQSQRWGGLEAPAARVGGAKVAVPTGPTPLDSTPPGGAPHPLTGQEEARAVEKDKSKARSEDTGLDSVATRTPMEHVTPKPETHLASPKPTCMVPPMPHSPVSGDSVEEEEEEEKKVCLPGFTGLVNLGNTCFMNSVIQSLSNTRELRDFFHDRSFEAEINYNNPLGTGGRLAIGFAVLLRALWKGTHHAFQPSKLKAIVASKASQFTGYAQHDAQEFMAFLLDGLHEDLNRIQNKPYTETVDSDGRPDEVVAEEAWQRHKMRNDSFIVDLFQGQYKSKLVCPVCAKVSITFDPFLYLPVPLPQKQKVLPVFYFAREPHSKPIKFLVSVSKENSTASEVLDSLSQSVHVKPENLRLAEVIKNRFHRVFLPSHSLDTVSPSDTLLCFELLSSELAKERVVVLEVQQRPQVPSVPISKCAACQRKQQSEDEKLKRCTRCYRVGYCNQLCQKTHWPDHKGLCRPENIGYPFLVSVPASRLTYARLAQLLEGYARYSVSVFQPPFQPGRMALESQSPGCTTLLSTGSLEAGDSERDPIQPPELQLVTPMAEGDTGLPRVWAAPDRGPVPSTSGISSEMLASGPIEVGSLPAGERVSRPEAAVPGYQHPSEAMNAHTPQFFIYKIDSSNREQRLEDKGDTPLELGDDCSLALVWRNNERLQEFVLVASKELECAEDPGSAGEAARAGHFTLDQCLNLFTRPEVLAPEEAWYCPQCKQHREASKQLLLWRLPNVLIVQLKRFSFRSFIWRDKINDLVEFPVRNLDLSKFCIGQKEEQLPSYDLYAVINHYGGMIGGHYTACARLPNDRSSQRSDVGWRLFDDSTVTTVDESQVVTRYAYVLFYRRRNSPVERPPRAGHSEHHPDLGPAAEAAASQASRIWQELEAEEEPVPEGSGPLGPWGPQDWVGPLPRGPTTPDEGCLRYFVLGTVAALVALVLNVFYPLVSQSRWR
Summary of the method: (§1)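 Each value is an average log2 ratio of fragment to vehicle, tested by unpaired t-test. The underlying Spectronaut label-free quantities were global-median-normalised, and only proteins with ≥2 unique peptides were included. Triplicate HEK293T lysate samples (495 µg) were exposed to fragment at 200 µM or vehicle for 3 h, then to Biotin-Ahx-Ub-VS at 0.5 µM final for 1 h, before NeutrAvidin enrichment of labelled DUBs, LysC and trypsin digestion, and diaPASEF LC-MS/MS.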

USP22 = biological target: T2, USP22 (UniProt Q9UPT9)
T2 sequence (whole entry): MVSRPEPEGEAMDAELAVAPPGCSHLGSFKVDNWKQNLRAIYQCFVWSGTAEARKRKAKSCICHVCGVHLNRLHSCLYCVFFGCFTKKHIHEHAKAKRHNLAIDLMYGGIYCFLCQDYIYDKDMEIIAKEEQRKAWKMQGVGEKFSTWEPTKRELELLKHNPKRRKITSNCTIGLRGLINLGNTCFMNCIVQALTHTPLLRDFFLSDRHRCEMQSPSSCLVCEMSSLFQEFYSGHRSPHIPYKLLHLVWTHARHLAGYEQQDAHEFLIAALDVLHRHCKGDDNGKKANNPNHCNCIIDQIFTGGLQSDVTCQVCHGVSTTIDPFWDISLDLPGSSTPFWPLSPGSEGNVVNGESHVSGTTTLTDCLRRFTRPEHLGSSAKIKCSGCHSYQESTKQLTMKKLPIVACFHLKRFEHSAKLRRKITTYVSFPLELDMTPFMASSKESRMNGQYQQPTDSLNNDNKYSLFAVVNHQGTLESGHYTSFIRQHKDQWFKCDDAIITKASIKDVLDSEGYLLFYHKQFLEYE
Summary of the method: as §1

USP24 = USP24 (UniProt Q9UPU5)
Summary of the method: as §1

USP25 = biological target: T3, USP25 (UniProt Q9UHP3)
T3 sequence (whole entry): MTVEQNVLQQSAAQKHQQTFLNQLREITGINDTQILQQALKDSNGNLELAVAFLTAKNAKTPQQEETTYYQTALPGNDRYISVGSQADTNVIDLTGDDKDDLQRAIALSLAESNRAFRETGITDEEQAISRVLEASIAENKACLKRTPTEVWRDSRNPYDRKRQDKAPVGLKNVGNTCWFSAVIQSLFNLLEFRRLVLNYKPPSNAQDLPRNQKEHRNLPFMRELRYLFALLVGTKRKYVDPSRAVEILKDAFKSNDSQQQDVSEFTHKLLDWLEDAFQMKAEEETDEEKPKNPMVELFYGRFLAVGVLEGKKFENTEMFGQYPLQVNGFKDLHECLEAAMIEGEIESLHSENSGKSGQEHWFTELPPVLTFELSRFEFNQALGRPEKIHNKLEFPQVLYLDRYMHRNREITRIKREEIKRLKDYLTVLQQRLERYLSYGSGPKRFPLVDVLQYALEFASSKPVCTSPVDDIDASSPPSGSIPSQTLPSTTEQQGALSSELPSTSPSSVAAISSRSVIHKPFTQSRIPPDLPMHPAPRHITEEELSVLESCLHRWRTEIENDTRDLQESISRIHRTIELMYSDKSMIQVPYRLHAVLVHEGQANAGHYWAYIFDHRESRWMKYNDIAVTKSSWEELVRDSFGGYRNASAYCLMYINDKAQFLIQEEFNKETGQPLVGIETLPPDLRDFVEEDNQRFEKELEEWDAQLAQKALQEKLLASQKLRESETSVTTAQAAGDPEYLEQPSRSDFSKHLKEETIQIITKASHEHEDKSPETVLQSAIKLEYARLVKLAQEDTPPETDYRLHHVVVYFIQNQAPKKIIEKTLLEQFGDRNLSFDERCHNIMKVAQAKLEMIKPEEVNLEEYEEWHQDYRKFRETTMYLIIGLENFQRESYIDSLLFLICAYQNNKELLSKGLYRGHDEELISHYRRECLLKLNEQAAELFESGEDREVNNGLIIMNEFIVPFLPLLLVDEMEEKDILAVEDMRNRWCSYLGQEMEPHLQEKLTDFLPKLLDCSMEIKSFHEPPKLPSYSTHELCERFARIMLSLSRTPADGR
Summary of the method: as §1

USP28 = biological target: T4, USP28 (UniProt Q96RU2)
T4 sequence (whole entry): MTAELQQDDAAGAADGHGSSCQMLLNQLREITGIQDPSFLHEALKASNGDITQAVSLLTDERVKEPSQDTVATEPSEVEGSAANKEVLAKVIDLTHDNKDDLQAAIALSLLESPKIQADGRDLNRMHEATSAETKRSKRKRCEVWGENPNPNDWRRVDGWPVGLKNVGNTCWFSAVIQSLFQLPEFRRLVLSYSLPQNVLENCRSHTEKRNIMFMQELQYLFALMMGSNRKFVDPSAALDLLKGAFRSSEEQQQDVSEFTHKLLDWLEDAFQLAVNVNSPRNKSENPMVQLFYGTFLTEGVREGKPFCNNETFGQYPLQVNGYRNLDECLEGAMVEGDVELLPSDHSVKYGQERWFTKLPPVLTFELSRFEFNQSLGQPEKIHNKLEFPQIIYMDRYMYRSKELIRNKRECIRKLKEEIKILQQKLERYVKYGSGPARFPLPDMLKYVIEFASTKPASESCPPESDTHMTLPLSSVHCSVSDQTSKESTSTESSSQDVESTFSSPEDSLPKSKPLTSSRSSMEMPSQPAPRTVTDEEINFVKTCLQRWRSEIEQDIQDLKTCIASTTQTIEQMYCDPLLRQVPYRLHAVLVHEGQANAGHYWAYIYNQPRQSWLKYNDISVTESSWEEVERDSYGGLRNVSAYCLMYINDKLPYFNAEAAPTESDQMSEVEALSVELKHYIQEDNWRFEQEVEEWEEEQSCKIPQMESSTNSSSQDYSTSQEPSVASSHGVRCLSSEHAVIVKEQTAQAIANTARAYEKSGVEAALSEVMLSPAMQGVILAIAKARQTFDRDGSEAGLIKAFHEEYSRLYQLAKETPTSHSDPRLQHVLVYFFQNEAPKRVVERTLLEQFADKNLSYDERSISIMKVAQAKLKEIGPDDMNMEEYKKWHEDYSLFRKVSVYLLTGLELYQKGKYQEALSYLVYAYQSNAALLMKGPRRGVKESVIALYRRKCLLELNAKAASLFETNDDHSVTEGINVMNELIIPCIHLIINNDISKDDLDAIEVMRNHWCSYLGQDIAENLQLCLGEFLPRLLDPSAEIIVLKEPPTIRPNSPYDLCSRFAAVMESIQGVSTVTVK
Summary of the method: as §1

Measured: log2 ratio of Biotin-Ahx-Ub-VS probe labelling

Chain of USP24 (Q9UPU5 whole entry): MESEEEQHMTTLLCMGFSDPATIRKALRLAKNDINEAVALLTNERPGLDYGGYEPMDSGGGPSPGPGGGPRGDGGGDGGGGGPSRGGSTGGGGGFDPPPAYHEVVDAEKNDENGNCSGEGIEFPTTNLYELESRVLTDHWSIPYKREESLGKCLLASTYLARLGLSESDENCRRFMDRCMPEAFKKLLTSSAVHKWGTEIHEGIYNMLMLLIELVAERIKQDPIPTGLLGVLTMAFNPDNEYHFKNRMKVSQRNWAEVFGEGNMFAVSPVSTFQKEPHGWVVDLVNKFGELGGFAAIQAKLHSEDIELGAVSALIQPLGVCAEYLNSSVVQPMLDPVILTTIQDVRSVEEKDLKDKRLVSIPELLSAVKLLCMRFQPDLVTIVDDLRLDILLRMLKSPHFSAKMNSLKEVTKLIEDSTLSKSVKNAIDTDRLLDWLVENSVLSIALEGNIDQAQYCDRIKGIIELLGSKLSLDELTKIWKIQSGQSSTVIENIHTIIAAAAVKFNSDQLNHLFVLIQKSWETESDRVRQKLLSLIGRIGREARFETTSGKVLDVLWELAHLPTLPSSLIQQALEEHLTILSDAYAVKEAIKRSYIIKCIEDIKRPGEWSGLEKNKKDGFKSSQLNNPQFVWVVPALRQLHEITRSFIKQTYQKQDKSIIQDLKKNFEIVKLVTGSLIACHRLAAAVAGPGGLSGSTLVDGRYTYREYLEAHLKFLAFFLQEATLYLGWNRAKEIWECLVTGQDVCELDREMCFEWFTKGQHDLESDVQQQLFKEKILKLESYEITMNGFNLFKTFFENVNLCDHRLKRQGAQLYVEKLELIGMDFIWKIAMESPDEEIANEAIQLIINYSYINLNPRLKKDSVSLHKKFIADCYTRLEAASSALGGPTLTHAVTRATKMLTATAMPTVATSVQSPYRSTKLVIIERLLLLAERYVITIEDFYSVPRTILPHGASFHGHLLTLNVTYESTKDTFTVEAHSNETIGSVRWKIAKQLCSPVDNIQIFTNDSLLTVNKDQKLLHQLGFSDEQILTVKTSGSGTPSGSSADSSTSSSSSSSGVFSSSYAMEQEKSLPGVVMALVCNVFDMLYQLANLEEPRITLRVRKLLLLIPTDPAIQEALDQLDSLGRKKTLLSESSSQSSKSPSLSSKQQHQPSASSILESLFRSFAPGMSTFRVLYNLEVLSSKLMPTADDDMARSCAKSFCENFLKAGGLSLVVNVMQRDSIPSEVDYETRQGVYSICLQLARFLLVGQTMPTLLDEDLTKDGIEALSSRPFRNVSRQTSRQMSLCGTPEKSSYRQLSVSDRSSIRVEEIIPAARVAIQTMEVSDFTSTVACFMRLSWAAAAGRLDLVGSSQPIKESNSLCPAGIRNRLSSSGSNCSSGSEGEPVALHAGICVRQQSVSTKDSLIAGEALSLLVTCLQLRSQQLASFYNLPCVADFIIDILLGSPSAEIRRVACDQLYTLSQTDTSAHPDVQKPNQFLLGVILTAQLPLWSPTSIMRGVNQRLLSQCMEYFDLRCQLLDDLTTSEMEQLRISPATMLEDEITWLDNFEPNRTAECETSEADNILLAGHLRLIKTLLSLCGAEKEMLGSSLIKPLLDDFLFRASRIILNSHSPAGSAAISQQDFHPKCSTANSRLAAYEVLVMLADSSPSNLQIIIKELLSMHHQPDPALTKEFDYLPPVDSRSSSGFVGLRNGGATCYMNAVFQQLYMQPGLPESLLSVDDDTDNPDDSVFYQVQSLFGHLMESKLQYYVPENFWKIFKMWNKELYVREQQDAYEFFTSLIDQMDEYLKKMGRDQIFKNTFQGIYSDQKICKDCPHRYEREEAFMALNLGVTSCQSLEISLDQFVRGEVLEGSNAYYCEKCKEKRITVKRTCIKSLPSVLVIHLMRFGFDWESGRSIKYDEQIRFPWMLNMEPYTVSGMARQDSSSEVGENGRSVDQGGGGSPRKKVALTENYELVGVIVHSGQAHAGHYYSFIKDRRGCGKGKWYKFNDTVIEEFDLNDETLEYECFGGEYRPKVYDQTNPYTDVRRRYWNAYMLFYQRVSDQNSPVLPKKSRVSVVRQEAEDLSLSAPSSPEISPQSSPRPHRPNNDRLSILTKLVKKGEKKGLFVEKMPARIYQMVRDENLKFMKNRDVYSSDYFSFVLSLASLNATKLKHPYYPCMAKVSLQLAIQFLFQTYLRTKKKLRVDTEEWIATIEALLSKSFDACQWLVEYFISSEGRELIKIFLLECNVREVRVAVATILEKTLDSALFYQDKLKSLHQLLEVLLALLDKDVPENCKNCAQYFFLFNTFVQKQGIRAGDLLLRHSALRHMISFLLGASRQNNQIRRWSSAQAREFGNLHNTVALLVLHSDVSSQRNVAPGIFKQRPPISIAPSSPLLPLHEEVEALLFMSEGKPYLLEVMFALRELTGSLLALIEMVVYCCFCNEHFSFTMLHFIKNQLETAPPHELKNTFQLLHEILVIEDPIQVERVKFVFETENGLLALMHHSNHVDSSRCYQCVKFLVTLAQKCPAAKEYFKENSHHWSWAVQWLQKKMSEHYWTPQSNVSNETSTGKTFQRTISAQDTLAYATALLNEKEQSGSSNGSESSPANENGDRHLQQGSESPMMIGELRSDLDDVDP

CCC(NC(=O)CCl)c1ccc(Cl)cc1 (stereo not given)
inactive: USP19 -0.0763 | USP22 -0.735 | USP24 -0.327 | USP25 -0.24 | USP28 -0.504
